Here are results for 37 compounds from the supplement of paper PMC11219838.

Unmarked numbers belong to inactive results.

What all share (conditions): 60 µM; 5 days; temperature: 20 °C
For one assay, the system named is Meloidogyne hapla J2. Description: proportion of mobile M. hapla J2 relative to DMSO control (fraction of DMSO control); higher = more viable, less nematicidal, active = 0.7 or less. A digest of the protocol:
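About 25 M. hapla J2 were added per 96-well well in distilled water, and compound was pinned to 60 µM final (0.6% v/v DMSO). Sealed plates were shaken at 200 rpm for 5 days at 20 °C, then 2 µL 1 M NaOH was added before microscopic mobility scoring. Mobility was divided by the mean of eight DMSO wells on the same plate, and two biological replicates were averaged.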

In assay [1] the test system is Caenorhabditis elegans dauer (daf-2(e1370)). Briefly: proportion of mobile C. elegans dauer larvae relative to DMSO control (fraction of DMSO control); higher = more viable, less nematicidal, active = 0.63 or less; extreme values may be limits of the assay. The procedure, abridged:
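Synchronized C. elegans daf-2(e1370) larvae were held at 25 °C for 48 h on MYOB plates with E. coli OP50 to form dauers, and about 20 dauers were added per 96-well well in liquid NGM. Compound was pinned to 60 µM final (0.6% v/v DMSO), and sealed plates were shaken at 200 rpm for 5 days at 20 °C. The proportion of mobile worms was scored under a dissection microscope relative to DMSO controls and averaged over two biological replicates.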

The next assay has as its system Ditylenchus dipsaci. Briefly: proportion of mobile D. dipsaci (mixed stage) relative to DMSO control (fraction of DMSO control); higher = more viable, less nematicidal, active = 0.86 or less; extreme values may be limits of the assay. A digest of the protocol:
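D. dipsaci were grown on pea plants in Gamborg B-5 agar and extracted through a filter funnel into water, and about 20 worms were added per 96-well well in distilled water. Compound was pinned to 60 µM final (0.6% v/v DMSO), and sealed plates were shaken at 200 rpm for 5 days at 20 °C. After 2 µL 1 M NaOH was added, mobile worms were scored microscopically. Mobility was expressed relative to DMSO controls and averaged over two biological replicates.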

For `N#Cc1ccc(CSc2nnc(-c3ccncc3)o2)cc1`, in the assay on Meloidogyne hapla J2, the “proportion of mobile M. hapla J2” value was 0.972. Further, the “proportion of mobile C. elegans dauer larvae” value in assay [1] is 1. Also, the “proportion of mobile D. dipsaci” value with Ditylenchus dipsaci was 1.
For the compound `O=C(CSc1nnc(-c2cccc3ccccc23)o1)Nc1cccc(F)c1`, the “proportion of mobile M. hapla J2” value with Meloidogyne hapla J2 was 0.999. Moreover, the “proportion of mobile C. elegans dauer larvae” value in assay [1] was 1. Besides, the “proportion of mobile D. dipsaci” value in the assay with Ditylenchus dipsaci was 1.
For the compound `COc1ccc(-c2noc(COc3ccc(C(C)(C)C)cc3Br)n2)cc1`, the “proportion of mobile M. hapla J2” value in the assay with Meloidogyne hapla J2 is 0.82. In addition, in assay [1], the “proportion of mobile C. elegans dauer larvae” value is 1. Also, the “proportion of mobile D. dipsaci” value in the assay with Ditylenchus dipsaci is 1.
Consider `CC(C)c1ccc(NC(=O)CSc2nnc(-c3ccc(Br)cc3)o2)cc1`, for which, in the assay on Meloidogyne hapla J2, the “proportion of mobile M. hapla J2” value was 1.03. Further, the “proportion of mobile C. elegans dauer larvae” value in assay [1] was 1. Also, in the assay on Ditylenchus dipsaci, the “proportion of mobile D. dipsaci” value is 1.
In the case of `Brc1ccc(-c2noc(CSc3ccccc3)n2)cc1`, in the assay with Meloidogyne hapla J2, the “proportion of mobile M. hapla J2” value is 1.09. Also, the “proportion of mobile C. elegans dauer larvae” value in assay [1] was 1. Moreover, in the assay on Ditylenchus dipsaci, the “proportion of mobile D. dipsaci” value is 1.
For the compound `CCc1ccc(OCc2nc(-c3ccc(C)cc3)no2)cc1`, in the assay with Meloidogyne hapla J2, the “proportion of mobile M. hapla J2” value is 1.04. For the same compound, the “proportion of mobile C. elegans dauer larvae” value in assay [1] was 1. The “proportion of mobile D. dipsaci” value in the assay with Ditylenchus dipsaci was 1.
In the case of `Cc1cccc(-c2nc(-c3ccc(Br)cc3)no2)c1`, the “proportion of mobile M. hapla J2” value with Meloidogyne hapla J2 is 1.01. Moreover, in assay [1], the “proportion of mobile C. elegans dauer larvae” value is 1. Besides, in the assay with Ditylenchus dipsaci, the “proportion of mobile D. dipsaci” value was 1.
As for `Clc1ccccc1-c1noc(-c2ccncc2)n1`, the “proportion of mobile M. hapla J2” value with Meloidogyne hapla J2 was 0.953. Besides, the “proportion of mobile C. elegans dauer larvae” value in assay [1] is 1. Moreover, in the assay with Ditylenchus dipsaci, the “proportion of mobile D. dipsaci” value was 1.
For the compound `O=C(CSc1nnc(-c2ccc(Cl)cc2)o1)NC1CC2CCC1C2` (stereo unspecified), the “proportion of mobile M. hapla J2” value with Meloidogyne hapla J2 is 0.693 (active). The “proportion of mobile C. elegans dauer larvae” value in assay [1] is 1. In addition, the “proportion of mobile D. dipsaci” value with Ditylenchus dipsaci was 1.
For the compound `O=C(Nc1ccc(-c2noc(COc3ccccc3Cl)n2)cc1)c1ccccn1`, in the assay on Meloidogyne hapla J2, the “proportion of mobile M. hapla J2” value was 1.02. In assay [1], the “proportion of mobile C. elegans dauer larvae” value was 1. The “proportion of mobile D. dipsaci” value with Ditylenchus dipsaci was 1.
Take `Brc1ccccc1-c1nc(-c2ccccn2)no1`: in the assay on Meloidogyne hapla J2, the “proportion of mobile M. hapla J2” value is 0.678 (active). For the same compound, the “proportion of mobile C. elegans dauer larvae” value in assay [1] was 0.738. For the same compound, in the assay with Ditylenchus dipsaci, the “proportion of mobile D. dipsaci” value is 1.
In the case of `c1cncc(-c2noc(-c3cccc4ccccc34)n2)c1`, in the assay with Meloidogyne hapla J2, the “proportion of mobile M. hapla J2” value is 1.04. Besides, the “proportion of mobile C. elegans dauer larvae” value in assay [1] was 1. In addition, the “proportion of mobile D. dipsaci” value in the assay on Ditylenchus dipsaci was 1.
Turning to `COc1ccc(-c2noc(CSc3nc4cc(C)ccc4[nH]3)n2)cc1`, the “proportion of mobile M. hapla J2” value with Meloidogyne hapla J2 was 0.861. Also, the “proportion of mobile C. elegans dauer larvae” value in assay [1] is 1. Also, the “proportion of mobile D. dipsaci” value in the assay on Ditylenchus dipsaci was 1.
For the compound `Cc1ccc(OCc2nc(-c3ccncc3)no2)cc1C`, in the assay on Meloidogyne hapla J2, the “proportion of mobile M. hapla J2” value is 1.03. Also, in assay [1], the “proportion of mobile C. elegans dauer larvae” value is 1. The “proportion of mobile D. dipsaci” value in the assay on Ditylenchus dipsaci was 1.
Consider `Cc1ccc(-c2nc(-c3ccccc3)no2)cc1C`, for which, in the assay with Meloidogyne hapla J2, the “proportion of mobile M. hapla J2” value is 0.884. Further, the “proportion of mobile C. elegans dauer larvae” value in assay [1] was 1. The “proportion of mobile D. dipsaci” value in the assay on Ditylenchus dipsaci is 1.
Turning to `CCOc1cc(-c2nc(-c3ccccc3OC)no2)cc(OCC)c1OCC`, in the assay with Meloidogyne hapla J2, the “proportion of mobile M. hapla J2” value was 0.978. The “proportion of mobile C. elegans dauer larvae” value in assay [1] is 1. Moreover, the “proportion of mobile D. dipsaci” value with Ditylenchus dipsaci was 1.
For the compound `CCc1ccc(C(=O)Nc2ccccc2-c2nc(-c3ccncc3)no2)cc1`, in the assay on Meloidogyne hapla J2, the “proportion of mobile M. hapla J2” value was 1. Moreover, the “proportion of mobile C. elegans dauer larvae” value in assay [1] was 1. Besides, in the assay with Ditylenchus dipsaci, the “proportion of mobile D. dipsaci” value was 1.
As to `Cc1ccc(-c2noc(CSc3nc(C)cc(C)n3)n2)cc1`, the “proportion of mobile M. hapla J2” value in the assay with Meloidogyne hapla J2 is 0.974. The “proportion of mobile C. elegans dauer larvae” value in assay [1] is 1. In addition, the “proportion of mobile D. dipsaci” value with Ditylenchus dipsaci is 1.
For `Cc1ccc(-c2noc(-c3ccccc3OCC(N)=O)n2)cc1`, in the assay on Meloidogyne hapla J2, the “proportion of mobile M. hapla J2” value was 1.04. Besides, in assay [1], the “proportion of mobile C. elegans dauer larvae” value was 1. The “proportion of mobile D. dipsaci” value in the assay with Ditylenchus dipsaci was 1.
For `COc1ccccc1-c1nnc(SCC(=O)Nc2ccc(F)cc2)o1`, the “proportion of mobile M. hapla J2” value in the assay on Meloidogyne hapla J2 was 0.995. For the same compound, in assay [1], the “proportion of mobile C. elegans dauer larvae” value was 1. In addition, the “proportion of mobile D. dipsaci” value in the assay on Ditylenchus dipsaci is 1.
Regarding `COC(=O)c1ccc(CSc2nnc(-c3ccc(OC)cc3)o2)cc1`, the “proportion of mobile M. hapla J2” value with Meloidogyne hapla J2 was 1.02. In addition, the “proportion of mobile C. elegans dauer larvae” value in assay [1] was 1. In the assay on Ditylenchus dipsaci, the “proportion of mobile D. dipsaci” value was 1.
For the compound `COc1ccc(-c2noc(-c3ccccc3Cl)n2)cc1`, the “proportion of mobile M. hapla J2” value in the assay with Meloidogyne hapla J2 was 0.885. Also, the “proportion of mobile C. elegans dauer larvae” value in assay [1] was 1. Moreover, in the assay with Ditylenchus dipsaci, the “proportion of mobile D. dipsaci” value is 1.
Take `COc1ccc(Cl)cc1-c1noc(-c2ccc(Cl)cc2)n1`: the “proportion of mobile M. hapla J2” value in the assay with Meloidogyne hapla J2 was 0.906. Also, the “proportion of mobile C. elegans dauer larvae” value in assay [1] is 1. Also, in the assay with Ditylenchus dipsaci, the “proportion of mobile D. dipsaci” value is 1.
For the compound `O=C(CSc1nnc(-c2cccnc2)o1)c1ccc(Br)cc1`, the “proportion of mobile M. hapla J2” value with Meloidogyne hapla J2 was 1.04. Moreover, the “proportion of mobile C. elegans dauer larvae” value in assay [1] is 1. Further, the “proportion of mobile D. dipsaci” value with Ditylenchus dipsaci was 1.
`Cc1ccc(-c2nc(-c3cccc(C(F)(F)F)c3)no2)cc1`: in the assay on Meloidogyne hapla J2, the “proportion of mobile M. hapla J2” value is 1.04. Besides, the “proportion of mobile C. elegans dauer larvae” value in assay [1] is 1. Moreover, the “proportion of mobile D. dipsaci” value in the assay on Ditylenchus dipsaci is 1.
In the case of `Cc1ccc(-c2noc(-c3ccc4c(c3)OCCO4)n2)cc1`, in the assay with Meloidogyne hapla J2, the “proportion of mobile M. hapla J2” value is 1. In addition, the “proportion of mobile C. elegans dauer larvae” value in assay [1] was 0.615 (active). Besides, the “proportion of mobile D. dipsaci” value in the assay with Ditylenchus dipsaci was 1.
For the compound `N#Cc1ccccc1CSc1nnc(-c2ccncc2)o1`, the “proportion of mobile M. hapla J2” value in the assay with Meloidogyne hapla J2 was 0.826. Further, the “proportion of mobile C. elegans dauer larvae” value in assay [1] was 1. Moreover, the “proportion of mobile D. dipsaci” value with Ditylenchus dipsaci is 1.
Consider `COc1cccc(-c2noc(-c3ccc(C)cc3Cl)n2)c1`, for which the “proportion of mobile M. hapla J2” value in the assay on Meloidogyne hapla J2 is 1. The “proportion of mobile C. elegans dauer larvae” value in assay [1] is 1. In the assay with Ditylenchus dipsaci, the “proportion of mobile D. dipsaci” value is 1.
Turning to `Cc1cccc(-c2noc(-c3ccc4c(c3)OCO4)n2)c1`, the “proportion of mobile M. hapla J2” value in the assay with Meloidogyne hapla J2 was 0.974. In assay [1], the “proportion of mobile C. elegans dauer larvae” value is 1. Also, in the assay on Ditylenchus dipsaci, the “proportion of mobile D. dipsaci” value is 1.
With `O=C(NC1CCCCC1)c1ccccc1-c1nc(-c2ccc(F)cc2)no1`, the “proportion of mobile M. hapla J2” value in the assay on Meloidogyne hapla J2 was 0.863. In assay [1], the “proportion of mobile C. elegans dauer larvae” value is 1. Also, in the assay on Ditylenchus dipsaci, the “proportion of mobile D. dipsaci” value was 1.
Regarding `Clc1ccc(-c2noc(-c3ccc4c(c3)OCCO4)n2)cc1`, in the assay with Meloidogyne hapla J2, the “proportion of mobile M. hapla J2” value was 1.02. Moreover, in assay [1], the “proportion of mobile C. elegans dauer larvae” value was 1. Further, in the assay with Ditylenchus dipsaci, the “proportion of mobile D. dipsaci” value was 1.
As to `CCCC(=O)Nc1ccccc1-c1nc(-c2cccnc2)no1`, the “proportion of mobile M. hapla J2” value in the assay with Meloidogyne hapla J2 was 1.04. For the same compound, the “proportion of mobile C. elegans dauer larvae” value in assay [1] is 1. For the same compound, the “proportion of mobile D. dipsaci” value with Ditylenchus dipsaci was 1.
`O=C(CSc1nnc(-c2ccco2)o1)Nc1cccc(C(F)(F)F)c1`: the “proportion of mobile M. hapla J2” value in the assay on Meloidogyne hapla J2 is 0.879. In addition, the “proportion of mobile C. elegans dauer larvae” value in assay [1] is 1. Besides, the “proportion of mobile D. dipsaci” value with Ditylenchus dipsaci is 1.
On to `O=C(Nc1cccc(-c2noc(-c3cccnc3)n2)c1)c1cccs1`, for which the “proportion of mobile M. hapla J2” value in the assay with Meloidogyne hapla J2 is 0.999. In addition, the “proportion of mobile C. elegans dauer larvae” value in assay [1] was 1. Moreover, the “proportion of mobile D. dipsaci” value in the assay with Ditylenchus dipsaci was 1.
As for `Cc1cccc(OCc2nc(-c3ccc(Br)cc3)no2)c1`, in the assay with Meloidogyne hapla J2, the “proportion of mobile M. hapla J2” value is 1.04. For the same compound, the “proportion of mobile C. elegans dauer larvae” value in assay [1] was 1. Further, the “proportion of mobile D. dipsaci” value in the assay on Ditylenchus dipsaci is 1.
For `Cc1ccccc1-c1nc(-c2ccc(Cl)cc2)no1`, the “proportion of mobile M. hapla J2” value in the assay on Meloidogyne hapla J2 is 0.841. Moreover, the “proportion of mobile C. elegans dauer larvae” value in assay [1] was 1. Moreover, the “proportion of mobile D. dipsaci” value with Ditylenchus dipsaci is 1.
`Cn1c(SCc2nc(-c3cccs3)no2)nnc1-c1ccco1`: the “proportion of mobile M. hapla J2” value in the assay with Meloidogyne hapla J2 is 0.932. In assay [1], the “proportion of mobile C. elegans dauer larvae” value was 1. Besides, the “proportion of mobile D. dipsaci” value with Ditylenchus dipsaci was 1.
